# Reference: PubChem BioAssay (NCATS)
# Inconclusive results are not listed. Activity calls are given as the source filed them. Unless noted, calls come from the whole dose curve; as a rule, active = well fitted curve in the direction sought with a large enough effect; inconclusive = small, poorly fitted or top-dose-only effect, or another doubt; inactive = no such curve, though single readings can be large; an effect the other way counts as inactive or inconclusive.
# Experiments:
# [1] = target: Cytochrome P450 2C9 (Homo sapiens) (UniProt P11712); assay: qHTS Assay for Inhibitors and Substrates of Cytochrome P450 2C9 (AID 883); conditions: recombinant CYP2C9, luciferin-H luminescence, 60 min; series mostly up to 57.1 µM; note: potency is the fitted concentration of half-maximal effect; nearly all actives have a fitted effect of over 60% in size
# Summary of the method: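 Human CYP2C9 (10nM) hydroxylated Luciferin-H (100uM, at its KM) to luciferin in 25mM KPO4. Compound was preincubated 10 min at 37C, then NADPH regeneration started a 60 min reaction at 37C. Luminescence was read after detection reagent, normalized to 57uM sulphaphenazole.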
# [2] = target: Cytochrome P450 2C19 (Homo sapiens) (UniProt P33261); assay: qHTS Assay for Inhibitors and Substrates of Cytochrome P450 2C19 (AID 899); conditions: recombinant CYP2C19, luciferin-H EGE luminescence; series mostly up to 57.1 µM; note: potency is the fitted concentration of half-maximal effect; nearly all actives have a fitted effect of over 60% in size
# Summary of the method: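 Human CYP2C19 (5nM) with Luciferin-H EGE at 10uM (its KM) in 50mM KPO4 was preincubated with compound for 10 min at 37C. NADPH regeneration started a 60 min 37C reaction. Luciferin was read by luminescence, normalized to 57uM ketoconazole.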
# [3] = target: Muscarinic acetylcholine receptor M1 (Rattus norvegicus) (UniProt P08482); assay: qHTS Assay for Antagonists of Acetylcholine Muscarinic M1 Receptor: Measurement of IP-One Response (AID 944); conditions: CHO-M1 cells, IP-One HTRF, antagonist mode; series mostly up to 46.1 µM; note: nearly all actives have a fitted effect of over 75% in size
# Summary of the method: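 Antagonist mode with rat M1 receptor transfected into CHO cells. Compound is added first for 10 min, carbachol at its EC80 follows for 30 min, and lysis reagents then allow TR-FRET detection of accumulated IP1.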
# [4] = target: Pyruvate kinase (Leishmania mexicana) (UniProt Q27686); assay: qHTS Validation Assay for Inhibitors of Leishmania Mexicana Pyruvate Kinase (AID 945);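 note: 0% = DMSO only neutral control wells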; conditions: purified L. mexicana pyruvate kinase, enzyme activity, E451W mutant enzyme; series mostly up to 57.5 µM
# Summary of the method: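 Mutant LmPYK (E451W), 0.2 nM, plus 0.5 mM PEP and 0.1 mM ADP in 50 mM imidazole pH 7.2 containing 0.01% Tween 20 and 0.05% BSA. Incubated 1 h at room temperature; luminescence via PKLight, normalized to DMSO.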
# [5] = target: Pyruvate kinase PKM (Homo sapiens) (UniProt P14618); assay: qHTS Assay for Activators of Human Muscle Pyruvate Kinase (AID 954; active = well fitted curve in the direction sought with a large enough effect, not every such curve was filed as active;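 note: 0% = uninhibited enzyme and -100% = no enzyme or full thiadiazolimine inhibition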); conditions: purified human muscle pyruvate kinase, luciferase-coupled luminescence, 1 h; series mostly up to 57.5 µM
# Summary of the method: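 ATP production by PKM2 detected via luciferase luminescence after 1 h room-temperature reaction (0.1 nM enzyme, PEP at Km 0.5 mM, ADP 0.1 mM, pH 7.2 imidazole buffer). Inhibition scaled to no-enzyme control; activation referenced to 0.3 nM enzyme wells.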
# [6] = target: Alpha-galactosidase A (Homo sapiens) (UniProt P06280); assay: Counterscreen for Glucocerebrosidase Inhibitors: qHTS Assay for Human alpha-Galactosidase at pH 4.5 (AID 992); conditions: purified enzyme, fluorogenic substrate; series mostly up to 76.9 µM; note: 0% is about no effect
# Summary of the method: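 Fluorogenic 1536-well qHTS at pH 4.5 (citrate, Tween-20): 2 nM enzyme, 80 uM 4-MU-alpha-galactoside, 20 min room temperature, NaOH/glycine stop. Titration 0.7 nM to 77 uM, data normalized to no-enzyme and full-activity controls, Hill-fitted AC50.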
# [7] = target: alpha-glucosidase (Oryza sativa, rice) (UniProt Q653V4); assay: Counterscreen for Glucocerebrosidase Inhibitors: qHTS Assay for Rice alpha-Glucosidase at pH 5.0 (AID 997); conditions: rice alpha-glucosidase enzyme activity; series mostly up to 76.9 µM;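 note: 0% = full activity with enzyme and -100% = basal without enzyme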
# Summary of the method: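 Endpoint fluorogenic assay at pH 5.0: compounds (0.7 nM to 77 uM) titrated against 4 nM rice enzyme and 400 uM 4-MU-alpha-glucoside for 20 min at room temperature; NaOH/glycine stop, read ex 365/em 440 nm, Hill-fitted AC50.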
# [8] = qHTS profiling of the MIPE4 collection as inhibitors of Plasmodium falciparum (3D7) proliferation (AID 743344; call rule not given here;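 note: scaled between DMSO vehicle wells and 0.29 µM artemisinin as full inhibition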); conditions: P. falciparum 3D7 in erythrocytes, SYBR Green DNA fluorescence, 72 h; at 28.5 µM (top of the series)
# Summary of the method: (§1)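 Parasite DNA was quantified by SYBR Green I fluorescence (ex 485, em 535 nm) after overnight lysis in saponin/Triton buffer at room temperature. Cultures at 0.3% parasitemia and 2.5% hematocrit were first exposed to compound for 72 h at 37 C; signals were normalised to artemisinin (0.29 uM) and vehicle wells.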
# [9] = qHTS profiling of the MIPE4 collection as inhibitors of Plasmodium falciparum (DD2) proliferation (AID 743345; call rule not given here); conditions: P. falciparum Dd2 in erythrocytes, SYBR Green DNA, 72 h; at 28.5 µM (top of the series)
# Summary of the method: as §1
# [10] = qHTS profiling of the MIPE4 collection as inhibitors of Plasmodium falciparum (DD2) proliferation (Rep 2) (AID 743346; call rule not given here); conditions: P. falciparum Dd2 in erythrocytes, SYBR Green DNA, 72 h; at 28.5 µM (top of the series)
# Summary of the method: as §1
# [11] = qHTS profiling of the MIPE4 collection as inhibitors of Plasmodium falciparum (HB3) proliferation (AID 743347; call rule not given here;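 note: plate controls were DMSO vehicle wells for no effect and artemisinin wells for full effect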); conditions: P. falciparum HB3 in erythrocytes, SYBR Green DNA, 72 h; at 28.5 µM (top of the series)
# Summary of the method: as §1
# Alpha-galactosidase A (Homo sapiens), sequence (P06280 whole entry, looked up): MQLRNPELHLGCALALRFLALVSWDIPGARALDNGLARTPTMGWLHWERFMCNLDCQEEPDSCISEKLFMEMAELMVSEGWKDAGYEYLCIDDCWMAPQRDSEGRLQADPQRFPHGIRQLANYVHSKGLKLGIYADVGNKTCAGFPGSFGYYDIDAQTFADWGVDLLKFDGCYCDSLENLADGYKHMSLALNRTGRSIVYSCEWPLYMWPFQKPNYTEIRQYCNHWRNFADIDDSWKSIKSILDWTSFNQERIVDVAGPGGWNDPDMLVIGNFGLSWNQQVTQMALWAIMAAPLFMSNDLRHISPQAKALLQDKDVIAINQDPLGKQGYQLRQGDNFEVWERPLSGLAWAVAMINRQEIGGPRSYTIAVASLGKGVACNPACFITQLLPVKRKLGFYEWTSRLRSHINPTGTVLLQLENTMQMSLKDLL
# Muscarinic acetylcholine receptor M1 (Rattus norvegicus), sequence (P08482 whole entry, looked up): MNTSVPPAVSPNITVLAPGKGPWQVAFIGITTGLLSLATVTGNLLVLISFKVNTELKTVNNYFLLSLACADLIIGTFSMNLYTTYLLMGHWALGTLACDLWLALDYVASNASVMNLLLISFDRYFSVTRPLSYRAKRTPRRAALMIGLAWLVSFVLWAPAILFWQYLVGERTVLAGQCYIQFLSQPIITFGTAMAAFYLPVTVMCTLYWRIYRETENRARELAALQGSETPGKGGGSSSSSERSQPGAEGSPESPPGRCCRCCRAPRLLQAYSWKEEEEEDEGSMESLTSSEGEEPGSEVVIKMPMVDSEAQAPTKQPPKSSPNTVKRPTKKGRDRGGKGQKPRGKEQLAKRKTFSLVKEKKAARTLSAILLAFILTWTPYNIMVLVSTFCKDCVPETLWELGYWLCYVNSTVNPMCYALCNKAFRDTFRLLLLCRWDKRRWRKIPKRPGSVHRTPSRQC
# Pyruvate kinase PKM (Homo sapiens), sequence (P14618 whole entry, looked up): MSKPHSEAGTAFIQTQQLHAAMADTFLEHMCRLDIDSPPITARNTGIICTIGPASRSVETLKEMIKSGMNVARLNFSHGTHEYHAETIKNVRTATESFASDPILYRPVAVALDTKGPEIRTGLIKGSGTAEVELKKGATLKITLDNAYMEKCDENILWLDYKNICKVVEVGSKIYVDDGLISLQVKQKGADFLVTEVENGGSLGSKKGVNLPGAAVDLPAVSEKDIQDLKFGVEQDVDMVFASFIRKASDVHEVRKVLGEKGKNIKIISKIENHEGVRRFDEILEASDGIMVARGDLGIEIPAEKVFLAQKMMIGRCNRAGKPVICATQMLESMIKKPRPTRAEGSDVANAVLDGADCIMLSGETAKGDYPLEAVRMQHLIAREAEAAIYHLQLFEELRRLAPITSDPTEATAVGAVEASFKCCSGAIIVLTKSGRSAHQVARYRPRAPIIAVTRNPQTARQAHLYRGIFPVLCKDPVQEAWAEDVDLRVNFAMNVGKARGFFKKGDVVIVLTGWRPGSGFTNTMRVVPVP
# Cytochrome P450 2C9 (Homo sapiens), sequence (P11712 whole entry, looked up): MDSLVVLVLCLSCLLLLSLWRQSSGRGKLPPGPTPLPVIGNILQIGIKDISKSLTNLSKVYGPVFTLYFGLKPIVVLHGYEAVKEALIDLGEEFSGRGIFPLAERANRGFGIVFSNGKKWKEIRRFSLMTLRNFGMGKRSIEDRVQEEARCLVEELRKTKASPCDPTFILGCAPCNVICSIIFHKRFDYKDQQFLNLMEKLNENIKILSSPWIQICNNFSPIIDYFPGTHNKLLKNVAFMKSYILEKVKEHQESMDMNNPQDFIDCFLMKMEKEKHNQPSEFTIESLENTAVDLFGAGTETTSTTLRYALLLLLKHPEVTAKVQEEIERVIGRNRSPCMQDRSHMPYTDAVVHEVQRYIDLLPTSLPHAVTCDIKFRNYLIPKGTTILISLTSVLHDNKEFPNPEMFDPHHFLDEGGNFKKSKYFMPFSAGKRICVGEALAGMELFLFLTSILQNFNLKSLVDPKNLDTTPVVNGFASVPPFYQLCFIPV
# Pyruvate kinase (Leishmania mexicana), sequence (Q27686 2-499 E452W): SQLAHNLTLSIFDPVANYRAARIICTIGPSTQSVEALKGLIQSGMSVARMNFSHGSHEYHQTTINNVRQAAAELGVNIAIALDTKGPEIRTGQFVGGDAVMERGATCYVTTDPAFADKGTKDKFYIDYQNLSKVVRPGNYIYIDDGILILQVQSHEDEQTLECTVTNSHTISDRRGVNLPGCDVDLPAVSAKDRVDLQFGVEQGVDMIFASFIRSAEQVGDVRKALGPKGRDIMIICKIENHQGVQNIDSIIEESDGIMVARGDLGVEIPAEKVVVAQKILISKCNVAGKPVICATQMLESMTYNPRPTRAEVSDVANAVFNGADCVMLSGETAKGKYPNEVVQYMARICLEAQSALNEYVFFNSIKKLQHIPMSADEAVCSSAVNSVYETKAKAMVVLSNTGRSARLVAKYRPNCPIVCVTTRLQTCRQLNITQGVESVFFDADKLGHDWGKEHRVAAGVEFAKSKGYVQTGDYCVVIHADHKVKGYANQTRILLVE
# Cytochrome P450 2C19 (Homo sapiens), sequence (P33261 whole entry, looked up): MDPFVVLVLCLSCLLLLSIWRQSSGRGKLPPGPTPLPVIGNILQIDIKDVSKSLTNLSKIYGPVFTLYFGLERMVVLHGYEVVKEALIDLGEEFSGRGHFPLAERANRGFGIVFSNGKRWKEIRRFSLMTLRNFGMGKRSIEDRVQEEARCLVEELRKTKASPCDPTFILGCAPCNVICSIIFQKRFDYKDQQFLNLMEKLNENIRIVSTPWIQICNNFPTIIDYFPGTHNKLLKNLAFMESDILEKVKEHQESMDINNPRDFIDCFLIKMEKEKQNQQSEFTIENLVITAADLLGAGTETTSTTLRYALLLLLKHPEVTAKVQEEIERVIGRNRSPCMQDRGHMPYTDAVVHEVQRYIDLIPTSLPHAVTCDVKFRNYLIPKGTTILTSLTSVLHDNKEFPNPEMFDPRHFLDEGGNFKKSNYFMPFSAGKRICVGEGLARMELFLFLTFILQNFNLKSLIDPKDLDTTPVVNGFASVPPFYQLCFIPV
Compound,Potency [1],Potency [2],Potency [3],Potency [4],outcome [5],outcome [6],outcome [7],"parasite growth, % of DMSO control [8] [%]","parasite growth remaining, % of DMSO control (lower = more inhibition) [9] [%]","parasite growth, % of control (lower = inhibition) [10] [%]","growth, % of control [11] [%]"
CN1CC[C@]2(C)c3cc(O)ccc3N(C)[C@@H]12,25.1 µM (active),12.6 µM (active),inactive,inactive,inactive,inactive,inactive,–,–,–,–
CN1CCN(c2ncc(-c3cc(Cl)cc(Cl)c3Cl)c(N)n2)CC1,–,–,–,–,–,–,–,53.8,75.6,39.8,81.9
